# Gal4-VP16 FLuc: VP16 counterscreen qHTS for inhibitors of ROR gamma transcriptional activity. Drosophila S2 Gal4-VP16 UAS-luciferase, luminescence, 20 h. Potency, µM (series often up to 53.6 µM), for inactives: top-dose activity, negative = inhibition, hits mostly inhibitors. 3.5% of 310,000 active;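 also: Gal4-VP16 expression switched on by copper sulfate through the metallothionein promoter; nearly all actives have a fitted effect of over 50% in size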
# Tau fluor counter: Counterscreen qHTS for Inhibitors of Tau Fibril Formation, Fluorescence Polarization; tau K18 P301L Alexa594 fluorescence, heparin fibrillization; Potency, µM (highest dose often 57.7 µM), without a hit: at the highest dose activity change, negative = decrease; 0.93% of 280,000 active; also: nearly all actives have a fitted effect of over 55% in size
#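 Human tau K18 P301L (15 uM unlabeled, 0.24 uM Alexa 594-labeled) in 100 mM sodium acetate pH 7 with 20 uM heparin, 6 hr at 37 C. ThT 30 uM added, 1 hr ambient; Alexa 594 FP and total fluorescence read at 555/632 nm.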
# Tau ThT inhib: qHTS for Inhibitors of Tau Fibril Formation, Thioflavin T Binding | Microtubule-associated protein tau (Homo sapiens), P10636 | 2.1% of 270,000 active | recombinant tau K18 P301L, heparin-induced fibrillization, ThT fluorescence | AID 1460, 2008 | Potency, µM (series often up to 57.4 µM), for inactives: at the top dose activity, negative = inhibition, most hits filed as inhibitors; also: nearly all actives have a fitted effect of over 55% in size
# Target sequence (P10636 561-689 P618L limits assumed): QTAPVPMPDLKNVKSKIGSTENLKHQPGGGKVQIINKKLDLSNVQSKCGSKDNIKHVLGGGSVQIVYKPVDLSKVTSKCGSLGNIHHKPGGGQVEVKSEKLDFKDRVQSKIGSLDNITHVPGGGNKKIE
#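 Using a mix of unlabeled (15 uM) and Alexa 594-labeled (0.24 uM) tau K18 P301L, heparin-triggered fibrillization over 6 hr at 37 C was scored by ThT fluorescence.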
# Tau FP inhib: qHTS for Inhibitors of Tau Fibril Formation, Fluorescence Polarization. Microtubule-associated protein tau (Homo sapiens), P10636. 0.39% of 280,000 active. K18 P301L tau heparin fibrillization, Alexa594 FP, 6 h. Potency, µM (top dose mostly 57.7 µM), inactives show at the top dose activity, negative = inhibition, actives largely listed as inhibitors. AID 1468, 2008; also: nearly all actives have a fitted effect of over 55% in size
#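 Human K18 P301L fragment (15 uM unlabeled plus 0.24 uM Alexa 594-labeled) in 100 mM sodium acetate pH 7 with compound, aggregation induced by 20 uM heparin for 6 hr at 37 C. ThT (30 uM) added for 1 hr, then Alexa 594 FP read.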
# RORgamma inh: qHTS for inhibitors of ROR gamma transcriptional activity | AID 2551, 2010 | Drosophila S2 Gal4-RORgamma UAS-luciferase reporter, 20 h | Potency, µM (highest dose often 53.6 µM), inactives show at the top dose activity change, negative = inhibition, usual class: inhibitors | 5.4% of 310,000 active; also: nearly all actives have a fitted effect of over 60% in size
# Target sequence (P51450 whole entry, looked up, the tested form may be a part): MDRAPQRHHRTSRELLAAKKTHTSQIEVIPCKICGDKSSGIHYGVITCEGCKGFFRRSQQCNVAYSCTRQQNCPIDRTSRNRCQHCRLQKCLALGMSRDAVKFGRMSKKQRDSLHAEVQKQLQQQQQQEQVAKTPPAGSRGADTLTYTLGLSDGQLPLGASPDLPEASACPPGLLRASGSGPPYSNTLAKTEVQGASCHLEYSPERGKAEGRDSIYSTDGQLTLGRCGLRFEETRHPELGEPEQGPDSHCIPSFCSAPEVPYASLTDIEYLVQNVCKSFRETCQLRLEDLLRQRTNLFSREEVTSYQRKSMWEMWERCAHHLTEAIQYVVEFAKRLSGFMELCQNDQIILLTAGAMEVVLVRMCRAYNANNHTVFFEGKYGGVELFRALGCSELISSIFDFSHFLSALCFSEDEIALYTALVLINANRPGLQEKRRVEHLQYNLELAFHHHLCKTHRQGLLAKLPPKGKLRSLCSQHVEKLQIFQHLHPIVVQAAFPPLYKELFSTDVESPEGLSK
#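 ROR gamma transcriptional activity was tracked as Gal4-UAS luciferase output in stably transfected Drosophila Schneider cells, with compound added 1 hr before 700 uM copper sulfate induction and a 20 hr ambient-temperature incubation.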
# * hit, by the source's call; ? = inconclusive; nt = no result shown; [ ] = another dose, or the depositor's remark. Sampled rows, rich in hits. Any-hit rate of the full collection: about 7.3%. Calls follow the shape of the dose curve; as a rule, active = well fitted curve in the direction sought with a large enough effect; inconclusive = small, poorly fitted or top-dose-only effect, or another doubt; inactive = no such curve, though single readings can be large; an effect the other way counts as inactive or inconclusive. % is scaled to controls: 0 for no effect and ±100 for the full control effect; potency is read from the fitted curve at half-maximal effect.
SMILES,Gal4-VP16 FLuc,Tau fluor counter,Tau ThT inhib,Tau FP inhib,RORgamma inh
C=C(C)CNC(=S)NNC(=O)c1ccco1,5µM*,4%,-1%,0%,3.5µM*
O=C(Nc1ccc(Cl)cc1)c1cc2c(cc1O)[nH]c1ccccc12,18µM*,4µM*[quencher],?,-1%,-35%
Cc1cccc(-n2c(SCC(=O)Nc3ccc4c(c3)OCO4)nnc2-c2ccoc2C)c1,?,-26%,-11%,-12%,2µM*
CN1CCN(NC(=S)NC(C)(C)CC(C)(C)C)CC1,18µM*,-2%,-4%,10%,6.3µM*
O=C(Cn1ccc2ccccc2c1=O)NCC(=O)N1CCN(c2ccccc2F)CC1,2%,nt,nt,nt,36%
Cc1ccc(C(=O)NCCn2cc(SCC(=O)N3CCOCC3)c3ccccc32)cc1,-1%,-5%,-7%,-6%,13µM*
Cc1ccc2nc(NC(=O)c3ccccn3)sc2c1,1.1µM*,-14%,?,-13%,0.35µM*
O=C(Cc1cccs1)NNC(=S)NC(=O)c1ccc(F)c(F)c1,5.6µM*,-9%,-15%,-3%,6.3µM*
C=CCn1c(NCc2ccco2)nc2ccccc21,18%,nt,nt,nt,16%
COc1ccccc1-c1nnc(Nc2nc3c(OC)cccc3s2)o1,?,-7%,-12%,4%,1.6µM*
Cc1ccc2oc(Nc3nc(-c4ccccc4)cc(=O)[nH]3)nc2c1,-14%,-3%,?,-4%,2.8µM*
Cc1nc2cccnc2n1-c1cccc(C(=O)NCc2ccc(OC(C)C)cc2)c1,nt,-6%,-2%,3%,nt
Cc1cc(NCc2ccccn2)n2nc(C)c(-c3ccccc3)c2n1,0.32µM*,-30%,?,10%,0.71µM*
COCCCNc1nc2c(-c3ccccc3)nnn2c2ccccc12,nt,-11%,0%,-4%,nt
N#C/C(=C1/CCCCCN1)c1nnc2n1CCCCC2,6%,3%,1%,7%,-2%
Cc1ccc(-n2ncc3c2CCCC3NC(=O)c2ccoc2)cc1C (configuration not stated),-19%,nt,nt,nt,40%
COc1ccc2c(c1)c1c(c(=O)n(Cc3ccccc3)c(=O)n1CC(=O)Nc1ccc(C)cc1C)n2C,nt,6%,11%,-3%,nt
Cc1ccc(C)c(N2CCN(C(=O)CCCn3c(=S)[nH]c4cc5c(cc4c3=O)OCO5)CC2)c1,nt,?,?,6%,-3%[0.365 µM]
COc1ccc(NC(=S)N/N=C/c2cccn2Cc2ccc(F)cc2Cl)cc1,2.8µM*,?,-12%,-2%,0.79µM*
Cc1cc(NC(=O)CC#N)n(-c2nc3ccccc3[nH]2)n1,?,-15%,-15%,-2%,?
CN(C)c1ccc(N=Nc2ccccc2C(=O)OCC(=O)N(C)C2CCCCC2)cc1,-29%,?,7.9µM*,12%,-18%
COc1ccc(-c2nc3ccc(N4CCCC4)cc3c(=O)[nH]2)cc1OC,-10%,?,2.2µM*,3%,-43%
c1cc2c3c(c1)c1c(n3CCNC2)CCCC1,4%,-15%,?,7%,-8%
CC1=CC(=O)C=C(C)C1=NOC(=O)c1cccc([N+](=O)[O-])c1,?,-15%,?,-5%,11µM*
c1ccc2[nH]c(-c3ccncc3)nc2c1,5%,3%,6%,-1%,6%
SMILES,Gal4-VP16 FLuc,Tau fluor counter,Tau ThT inhib,Tau FP inhib,RORgamma inh
COc1cc(OC)c(OC)cc1/C=N/N(C)c1ccccc1,4%,16µM*[quencher],?,?,16%
CCN(CC)S(=O)(=O)c1ccc(NC(=S)NC(=O)C(C)C)cc1,?,-4%,4%,5%,13µM*
Cc1ccc(C(=O)CSc2nnc3ccccn23)c(C)c1,-8%[10 µM],-1%,-2%,4%,?
CN(C)CCCNc1cc(N2CCN(C3CCCCC3)CC2)c2noc3c2c1C(=O)c1ccccc1-3,nt,?,3.5µM*,?,nt
COc1ccc(C(=O)NCCSc2c[nH]c3ccccc23)cc1OC,nt,?,?,3%,nt
Cc1cnc(C(=O)O)cn1,4%,nt,nt,nt,-15%
Cc1ccc2oc(-c3ccc(C)c(NC(=O)/C=C/c4ccco4)c3)nc2c1,nt,-5%,2%,?,nt
Cc1cccc(S(=O)(=O)c2cn(Cc3ccccc3)c3cc(N4CCCCC4C)c(F)cc3c2=O)c1 (configuration not stated),nt,-8%,-11%,-8%,nt
CC(=O)C1=C(c2ccc(Cl)c(Cl)c2)N(C(C)=O)n2cnnc2S1,nt,?,4.5µM*,?,nt
COc1ccccc1Nc1nc(-c2sc(NC(=O)C(C)(C)C)nc2C)cs1,6.3µM*,?,?,12%,?
COc1cc(NC(=S)N2CCN(Cc3ccccc3)CC2)cc(OC)c1,?,-13%,1%,0%,?
O=C(N/N=C/c1ccc(Br)s1)c1cccc([N+](=O)[O-])c1,1µM*,-8%,-6%,0%,0.45µM*
CCOC(=O)C1CCCN(C(=O)c2cc3ccccc3oc2=O)C1 (configuration not stated),-15%,-8%,-5%,3%,-14%
C#CCCCO/N=C1/C[C@@H](O)[C@@H](O)[C@@H]2[C@@H]3C(=O)N(CC)C(=O)[C@H]3CC[C@@H]12,-4%[10 µM],-13%[11.6 µM],-10%[11.5 µM],0%[11.6 µM],4%[10 µM]
C=CCNC(=O)/C(C#N)=C/c1cc(Br)ccc1OC,?,-4%,?,-5%,13µM*
Cc1cc(O)cc(O)c1C=NCc1ccco1,5.6µM*,-30%,?,-14%,?
O=C(O)c1ccc(N/N=C/c2ccc(-c3ccccc3)cc2)cc1,-7%,16µM*[quencher],8.9µM*,11%,0%
Cc1ccc(CNc2oc(C)nc2C#N)cc1,-3%,11µM*[quencher],?,?,21%
CCCn1c(=S)[nH]c2sc3c(c2c1=O)CCCC3,0.89µM*,nt,nt,nt,0.28µM*
Cc1ccc(Nc2nc(=O)c3cccnc3s2)cc1,20%,-6%,-14%,-3%,40%

# Assay outcomes from PubChem.
